{"source": "ChEMBL document CHEMBL3988442", "about": "“University of Dundee, Small-Polar-MMV Screening Library” (2021)", "note": "About 13,000 (27%) of roughly 48,000 compounds showed an effect of 50% or more. This is one part of the list.", "data": [{"system": "Wolbachia pipientis", "test": "Anti-Wolbachia Cell-Based Screen", "assay_type": "functional", "set-up": "scale not given: in the data most compounds retested in dose-response had high values", "conditions": "5 µM", "units": {"Percent Effect": "%"}, "values": [{"smiles": "O=S(=O)(Nc1ccc(N2CCOCC2)cc1)c1cccc(F)c1", "Percent Effect": 2.423}, {"smiles": "Cc1noc(C2CCC3(CCN(C(=O)c4ncccn4)CC3)O2)n1", "note": "(centres undefined)", "Percent Effect": 110.9}, {"smiles": "Cn1ccnc1-c1ccc(NC[C@H]2CCc3ccccc3O2)nn1", "Percent Effect": 2.045}, {"smiles": "O=C(CNc1cccc(S(=O)(=O)C(F)F)c1)NCc1ccco1", "Percent Effect": 4.728}, {"smiles": "CC(NC(=O)c1ccoc1)C(=O)N(C)Cc1cccc(C(F)(F)F)c1", "note": "(centres undefined)", "Percent Effect": 12.38}, {"smiles": "Cc1scc(C(=O)N2CCC3(CC(=O)NC3=O)C2)c1-c1ccccc1", "note": "(centres undefined)", "Percent Effect": -14.34}, {"smiles": "Cc1cccc(C(=O)N2C[C@@H]3[C@H](CC(=O)N4CCCC4)[C@@H]3C2)n1", "Percent Effect": -9.844}, {"smiles": "FC(F)(F)C1CCCn2c(CNCc3ccsc3)nnc21", "note": "(centres undefined)", "Percent Effect": 5.709}, {"smiles": "Clc1ccc(OCCc2cc(C3CCN(c4ncccn4)C3)n[nH]2)cc1", "note": "(centres undefined)", "Percent Effect": 119.6}, {"smiles": "CCN1CCC(NC(=O)CN2CCCC2Cn2nc(C)cc2C)CC1", "note": "(centres undefined)", "Percent Effect": -4.017}, {"smiles": "Cc1nc(O)cc(C2CCCN(C(=O)CN(C)c3ccccc3)C2)n1", "note": "(centres undefined)", "Percent Effect": 1.624}, {"smiles": "COCc1cnc2n1CCN(C(=O)c1cn(C)c3ccccc13)C2C", "note": "(centres undefined)", "Percent Effect": 101.2}, {"smiles": "CCn1nc(C)c2ccn(CC(=O)NC3CCCC3)c(=O)c21", "Percent Effect": -1.508}, {"smiles": "CCCN1CCCC2(CCN(c3nccc(OC)n3)C2)C1=O", "note": "(centres undefined)", "Percent Effect": 1.241}, {"smiles": "Cc1ccc(C(=O)O)cc1S(=O)(=O)N(CC(C)O)c1ccccc1", "note": "(centres undefined)", "Percent Effect": -9.364}, {"smiles": "Cc1ccsc1C(=O)N1CC(C(=O)NC(C)C)C2(CCOCC2)C1", "note": "(centres undefined)", "Percent Effect": 2.071}, {"smiles": "COCC1c2nnn(CC3CC3)c2CCN1C(=O)N1CCCC1", "note": "(centres undefined)", "Percent Effect": -0.306}, {"smiles": "O=C(O)C(F)(F)F.O=C(O)C(F)(F)F.O=C(c1cccnc1)N1Cc2nccn2CC(COc2cccnc2)C1", "note": "(centres undefined)", "Percent Effect": 111}, {"smiles": "COc1ccc(CC(=O)N2C[C@@H]3COC[C@]3(CN(C)C)C2)cc1.O=C(O)C(F)(F)F", "Percent Effect": 1.592}, {"smiles": "Cc1ccc(CN2CC[C@H]3OCC[C@@H](C(=O)NCC4CC4)[C@@H]3C2)s1.O=C(O)C(F)(F)F", "Percent Effect": -8.513}, {"smiles": "CNC(=O)C1CN(C(=O)c2cccs2)CCN(S(C)(=O)=O)C1", "note": "(centres undefined)", "Percent Effect": 103.3}, {"smiles": "Cc1cnn(C2CN(CC(=O)NCCc3ccccc3)C2)c1", "Percent Effect": -5.59}, {"smiles": "COc1cc(C)nc(N2CCN(C(C)c3nc(C4CC4)no3)CC2)n1", "note": "(centres undefined)", "Percent Effect": 4.237}, {"smiles": "Cc1nc(CN(C)S(=O)(=O)c2ccccc2Br)no1", "Percent Effect": 4.725}, {"smiles": "CCS(=O)(=O)CC(=O)N1CCCC1c1noc(C2CC2)n1", "note": "(centres undefined)", "Percent Effect": -5.674}, {"smiles": "CCn1cc(S(=O)(=O)Nc2ccc3[nH]c(C4CCC4)nc3c2)cn1", "Percent Effect": -33.9}, {"smiles": "CCC(CC)(CN)NC(C)c1ccccc1", "note": "(centres undefined)", "Percent Effect": 4.415}, {"smiles": "CC(C)CC(=O)N1CCN(c2cc(N(C)C)cnn2)CC1", "Percent Effect": 10.83}, {"smiles": "CC(=O)c1ccc(OCC(=O)NS(=O)(=O)c2ccc(Cl)s2)cc1", "Percent Effect": 1.494}, {"smiles": "O=c1cc(CN(CCO)C2CC2)nc2ccc(Cl)cn12", "Percent Effect": -6.925}, {"smiles": "CCn1cc(S(=O)(=O)N(C)Cc2c(Br)cnn2CC)c(C)n1", "Percent Effect": 5.348}, {"smiles": "CCS(=O)(=O)N1Cc2nnn(C)c2C(COCCN(C)C)C1.O=C(O)C(F)(F)F", "note": "(centres undefined)", "Percent Effect": 7.645}, {"smiles": "CCC1COCCN1C(=O)CNC(=O)c1ccsc1", "note": "(centres undefined)", "Percent Effect": -5.336}, {"smiles": "CCc1nc(C2CCCN(C(=O)c3ccc4[nH]cnc4c3)C2)no1", "note": "(centres undefined)", "Percent Effect": 87.55}, {"smiles": "CC(C(=O)N1CCCN(c2ncccc2C#N)CC1)n1cncn1", "note": "(centres undefined)", "Percent Effect": 99.83}, {"smiles": "COC[C@@]12CC[C@@H](N3CCOCC3)C[C@H]1CCN(c1nc(CO)cs1)C2", "Percent Effect": -10.66}, {"smiles": "CC(Oc1ccccc1C(F)(F)F)C(=O)NCC(N)=O", "note": "(centres undefined)", "Percent Effect": -1.247}, {"smiles": "O=C(Cc1ccc(S(=O)(=O)C(F)F)cc1)N1CCCC1", "Percent Effect": -6.682}, {"smiles": "O=C(O)c1ccc(N2CCC(Oc3ccc(Cl)cc3)CC2)nc1", "Percent Effect": 7.355}, {"smiles": "CN(C(=O)CN1CCC(c2cc3ccccc3[nH]2)CC1)C(C)(C)C#N", "Percent Effect": -0.1259}, {"smiles": "O=C(CO)N1CCC(CCc2ccnc(Nc3cnccn3)c2)CC1", "Percent Effect": 125.8}, {"smiles": "COc1ccc(N2CCC(N(C)C(=O)Nc3ccncc3)CC2)cc1", "Percent Effect": 86.34}, {"smiles": "CS(=O)(=O)N1CCC2(CCN(C(=O)c3cccs3)CC2)CC1", "Percent Effect": 95.21}, {"smiles": "Cc1ccnc(NC(=O)c2[nH]nc(C(C)C)c2Br)c1", "Percent Effect": 97.23}, {"smiles": "CN(Cc1cccc(F)c1)C(=O)CS(=O)(=O)Cc1c(Cl)cccc1Cl", "Percent Effect": -4.804}, {"smiles": "CNC(=O)N1C[C@H]2CC[C@@]3(N=C(c4ccccc4)NC3=O)[C@H]2C1", "Percent Effect": -7.438}, {"smiles": "COCCn1nc(C(=O)N2CCN(C)CC2C)ccc1=O", "note": "(centres undefined)", "Percent Effect": -13.53}, {"smiles": "CNC(=O)CCc1cc(C)nc(C2CCN(c3ccccc3)CC2)c1", "Percent Effect": 115.5}, {"smiles": "CC1(C)CNC(=O)c2nc(CCN3CCOCC3)[nH]c2C1", "Percent Effect": -31.15}, {"smiles": "CN(C)[C@@H]1CCN(C(=O)NC2CCCC2)[C@H]1Cc1ccncc1.O=C(O)C(F)(F)F.O=C(O)C(F)(F)F", "Percent Effect": -4.406}, {"smiles": "c1cncc(C2=NOC3(CCN(Cc4c[nH]c5ccccc45)CC3)C2)c1", "Percent Effect": 119}, {"smiles": "CCCN(C)C(=O)Nc1ccc(C(=O)NCCC(=O)OC)cc1", "Percent Effect": 0.9295}, {"smiles": "Cc1cccc(N2CCC3(CCCN3Cc3cn(C)nc3C)CC2)n1", "Percent Effect": -1.763}, {"smiles": "CCN(CC)C(=O)CSc1ncc[nH]1", "Percent Effect": 45.3}, {"smiles": "COCCNC(=O)NC(c1ccccc1)c1ccccc1OC", "note": "(centres undefined)", "Percent Effect": 3.321}, {"smiles": "CCn1cc(CN2CCCN(C(=O)c3ccc(C)nc3)CC2)cn1", "Percent Effect": 109.5}, {"smiles": "COc1cc(CNc2ccccc2Cl)ccc1OCC(=O)O", "Percent Effect": 86.61}, {"smiles": "COc1cnc(N2C[C@@H](CN3CCOCC3)C[C@H](CO)C2)nc1", "Percent Effect": 15.13}, {"smiles": "FC(F)(F)c1cccc(N2CCC(NCc3cccnc3)CC2)c1", "Percent Effect": 10.28}, {"smiles": "CCCc1n[nH]c(C2CN(CCCOc3ccccc3)CCO2)n1", "note": "(centres undefined)", "Percent Effect": -4.502}, {"smiles": "Cc1cc(Cl)ccc1S(=O)(=O)NCC(C)N1CCN(C)CC1", "note": "(centres undefined)", "Percent Effect": 0.8605}, {"smiles": "CCCS(=O)(=O)NC(=O)c1cc(C)n(-c2ccccc2)n1", "Percent Effect": 6.254}, {"smiles": "Cc1nc(C)n(CC2CN(Cc3nccs3)Cc3nccn3C2)n1.O=C(O)C(F)(F)F", "note": "(centres undefined)", "Percent Effect": -6.636}, {"smiles": "COc1ccccc1CNC1(CCO)CCOCC1", "Percent Effect": 8.279}, {"smiles": "CC(C)CN1CCN(Cc2nc3c(s2)CCCC3)[C@H]2CS(=O)(=O)C[C@H]21", "Percent Effect": -7.173}, {"smiles": "CCCc1cc(C(=O)N2C[C@H]3CC=C(C)C[C@H]3C2)ccn1", "Percent Effect": -1.263}, {"smiles": "CCS(=O)(=O)N1CCC(c2nnc(CN3CCOCC3)n2C)CC1", "Percent Effect": 4.44}, {"smiles": "CN1Cc2c(C(=O)NC3CCCCC3)ncn2-c2ccccc2S1(=O)=O.O=C(O)C(F)(F)F", "Percent Effect": 115.3}, {"smiles": "Cc1c[nH]c(CN2CCOC(c3ccc(F)cc3)C2)c(C)c1=O", "note": "(centres undefined)", "Percent Effect": 1.733}, {"smiles": "Cc1ccccc1CN(C)Cc1nc2c(cnn2C)c(=O)[nH]1", "Percent Effect": 16.78}, {"smiles": "NC[C@H]1CC[C@H](C(NC(=O)c2ccccn2)c2ccccn2)CC1", "note": "(some centres undefined)", "Percent Effect": -2.81}, {"smiles": "CCOc1ccc(CCCC(=O)N2CC[C@H](NC(C)=O)C2)cc1C", "Percent Effect": 116.5}, {"smiles": "CSc1cccc(CNC(=O)C2CC(=O)N(CCN(C)C)C2)c1", "note": "(centres undefined)", "Percent Effect": 8.737}, {"smiles": "COc1ccc(C(C)N(C)Cc2c(C3CC3)[nH]c3ncccc23)cc1.Cl", "note": "(centres undefined)", "Percent Effect": 91.7}, {"smiles": "Cc1csc(C(C)(C)NCC(=O)N2CCCC(C(N)=O)C2)n1", "note": "(centres undefined)", "Percent Effect": -19.83}, {"smiles": "Cc1nccn1CC1CCCN(Cc2ccc(-c3cccnc3)cc2)C1", "note": "(centres undefined)", "Percent Effect": 30.54}, {"smiles": "COC(=O)C(NC(=O)c1cc(F)cc(F)c1)c1cccnc1", "note": "(centres undefined)", "Percent Effect": 7.008}, {"smiles": "CC(=O)N1CCC2(CC1)c1ncc(-c3ccccc3)n1CCN2C(C)=O", "Percent Effect": 23.35}, {"smiles": "COc1ccc(C(=O)O)c(OCC(=O)NC(C)c2ccc(F)cc2)c1", "note": "(centres undefined)", "Percent Effect": -5.25}, {"smiles": "Cc1cc(C(F)(F)F)nc(C2CCCN2S(C)(=O)=O)n1", "note": "(centres undefined)", "Percent Effect": 108.4}, {"smiles": "CC1(C)CN(C(=O)CC2CCC2)C[C@]1(C)O", "Percent Effect": 6.618}, {"smiles": "CC(C)CN1CCN(C(=O)NCc2cccnc2-n2cccn2)CC1", "Percent Effect": 4.797}, {"smiles": "CC(=O)c1cccc(NC(=O)COc2c(C)n(C)ccc2=O)c1", "Percent Effect": 5.404}, {"smiles": "COCC(NC(=O)c1cc[nH]n1)c1cccc(C(F)(F)F)c1", "note": "(centres undefined)", "Percent Effect": -1.057}, {"smiles": "CSc1ccc(-c2nc(CN3CCC(NC(C)=O)C3)c(C)o2)cc1", "note": "(centres undefined)", "Percent Effect": -8.203}, {"smiles": "O=C(NCc1ccco1)c1ccc(N2CCOCC2)cc1", "Percent Effect": -7.738}, {"smiles": "CC(=O)N1C[C@H]2CCCN(Cc3ccc(C)o3)[C@H]2C1.O=C(O)C(F)(F)F", "Percent Effect": -21.55}, {"smiles": "CNc1ncc(CN(C)c2nccc(CCC(F)(F)F)n2)cn1", "Percent Effect": -7.876}, {"smiles": "Fc1ccc(OCCCNC2=NCCCN2)cc1.I", "Percent Effect": 81.36}, {"smiles": "Cc1noc(C)c1-c1cccc(CC2CCN(C(=O)c3cscn3)C2)n1", "note": "(centres undefined)", "Percent Effect": 131.4}, {"smiles": "CN1CCN(Cc2ccccc2CNC(=O)c2cc(Cl)ccc2F)CC1", "Percent Effect": -3.272}, {"smiles": "CC(C)(C)c1coc([C@@H]2COCCN2Cc2c[nH]c3ccccc23)n1", "Percent Effect": -5.354}, {"smiles": "O=C(Nc1cccnc1)[C@H]1C[C@@H]2CCN(c3nncs3)C[C@H]2O1.O=C(O)C(F)(F)F.O=C(O)C(F)(F)F", "Percent Effect": 12.63}, {"smiles": "O=C(Cc1ccccn1)N1CCc2c(O)nc(-c3cnccn3)nc2C1", "Percent Effect": 94.87}, {"smiles": "COCC(O)CN(C)c1ccnc2ccc(Cl)cc12", "note": "(centres undefined)", "Percent Effect": 99.68}, {"smiles": "Cc1cc(N2CCN(Cc3ccccc3)CC(O)C2)cc(C)n1", "note": "(centres undefined)", "Percent Effect": -18.63}, {"smiles": "Cn1ccnc1C(=O)N1CCC2(CCN2c2ncccn2)C1.O=C(O)C(F)(F)F", "note": "(centres undefined)", "Percent Effect": 99.87}, {"smiles": "CCC(C)NC(=O)CS(=O)(=O)Cc1ccccc1Cl", "note": "(centres undefined)", "Percent Effect": -0.4939}, {"smiles": "CN(C)CCN1CCC2(CCN(C(=O)c3cccnc3)CC2)C1=O", "Percent Effect": 114}, {"smiles": "Cc1cccc(CN2CCC(Cc3ccccc3F)CC2)n1", "Percent Effect": -1.449}, {"smiles": "CC(C)CNC(=O)CN(CC(=O)NCC(C)C)S(C)(=O)=O", "Percent Effect": 89.59}, {"smiles": "Cc1ccc(CCNc2ncnc3sc4c(c23)CCNC4)o1", "Percent Effect": 6.04}, {"smiles": "CC1N(c2cnn(C)c2)C(=O)COC12CCN(c1ccccn1)CC2.O=C(O)C(F)(F)F", "note": "(centres undefined)", "Percent Effect": 138.6}, {"smiles": "Cc1cc(OCC(O)c2nc3c([nH]2)CC(C)(C)CNC3=O)ccc1Cl", "note": "(centres undefined)", "Percent Effect": 90.28}]}]}
